Test results: PubChem BioAssay AID1626 (SRMLSC, 2009)
“And” between values parts separate entries of the source, which are not always exact repeats. Equal values may be shown once. Screen size: about 220,000 compounds; about 2,000 (0.91%) were called active. About 2% were inconclusive and are not listed. The list is a sample of the results. Measured potencies and affinities stand elsewhere. A number with no mark means an inactive call. Rule as the data show it: inconclusive = inhibition above about 80% without an active follow-up result; inactive = below that; test concentration not stated here.

Assay: M. tuberculosis H37Rv growth inhibitors, H37Rv strain (AID 1626);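 also: bacteria incubated seven days before Alamar blue readout; 0% = bacteria only wells and 100% = bacteria with antibiotic wells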
Details: stronger effect = higher value, concentration not given here

| SMILES | inhibition |
| --- | --- |
| O=C(Nc1ccc2oc(-c3ccccc3Cl)nc2c1)c1ncn[nH]1 | 6.26% |
| Cc1[nH]nc(NNC(=O)c2ccccc2)c1[N+](=O)[O-] | -6.74% |
| O=C1NC(=O)N(c2ccccc2)C(=O)/C1=C\C=C\c1ccccc1 | -3.04% |
| O=C1NC(=O)N(c2ccccc2)C(=O)/C1=C/C=C/c1ccco1 | -5.19% |
| CN1C(=O)OC2(C)CCc3ccccc3C12C (stereo unspecified) | -7.1% |
| CNc1nc(C)nc(-n2nc(C)cc2C)n1 | 6.41% |
| Cc1cc(C)n(-c2nc(N(C)C)nc(N(C)C)n2)n1 | -2.29% |
| Cc1cc(C)n(-c2nc(Nc3ccccc3)nc(-n3nc(C)cc3C)n2)n1 | -2.93% |
| Cc1cc(C)n(-c2nc(C)nc(N)n2)n1 | -4.82% |
| Cc1ccccc1Nc1nc(N)nc(CCl)n1 | 77.4% |
| Cc1cc(NCCO)nc(-n2nc(C)cc2C)n1 | 8.23% |
| CC(=O)c1nnn(-c2nc(N)nc(N(c3ccccc3)c3ccccc3)n2)c1C | 3% |
| CC(C)Nc1nc(NC(C)C)nc(Nn2cnnc2)n1 | -7.25% |
| CCC1CCc2c(sc(NC(=O)C3c4ccccc4Oc4ccccc43)c2C(N)=O)C1 (stereo unspecified) | 5.29% |
| O=C(NC(=S)NCC1CCCO1)c1ccc(Cl)cc1 (stereo unspecified) | 2.47% |
| O=C(NCc1ccccc1)c1onc(CSc2ccccc2)c1C(=O)NCC1CC1 | -10.4% |
| CC(C)c1nnc(NC(=O)CSc2nnc(-c3ccco3)o2)s1 | -0.02% |
| O=C(Cn1c(=O)n(-c2ccccc2)c(=O)c2sccc21)NCc1ccccc1 | -8% |
| CN(C)S(=O)(=O)c1cccc(C(=O)NCC2CCCO2)c1 (stereo unspecified) | 4.28% |
| CC(=O)c1c(C)[nH]c(C(=O)NCc2cccc(Cl)c2)c1C | -6.84% |
| Cc1nnc(Sc2cc(C(=O)NCc3ccco3)c3ccccc3n2)s1 | 0.09% |
| CCCCNc1nc(-c2ccccc2)nc(-n2ccnc2)n1 | 1.24% |
| Cc1cc(C)n(-c2nnc(NCc3ccc(Cl)cc3)nn2)n1 | 8.99% |
| Cc1cc(C)n(-c2nnc(NC(C)(C)C)nn2)n1 | -8.78% |

| SMILES | inhibition |
| --- | --- |
| CC(C)Nc1nc(-c2ccccc2)nc(-n2ccnc2)n1 | 8.64% |
| Cc1sc2nc(CN3CCCC3)nc(N3CCN(C(=O)c4ccco4)CC3)c2c1C | -1.07% |
| Cc1ccccc1CC1(CO)CCCN(Cc2ccc(C#CC(C)(C)O)cc2)C1 (stereo unspecified) | 8.42% |
| COc1cccc(CN2CCC(C(=O)N3CCN(c4ccccc4F)CC3)CC2)c1 | -8.97% |
| CCOC(=O)c1cccc(NC(=O)N[C@@H](C)C(=O)OC)c1 | -9.35% |
| COc1ccc(-c2cn(-c3ccc(Br)cc3)c3[n+]2CCS3)cc1 | 5.88% |
| CC(=O)c1ccc(-n2cc(-c3ccc(C(C)(C)C)cc3)[n+]3c2SCCC3)cc1 | 40.7% |
| N#Cc1c(/N=C/C=C/c2ccccc2)sc2c1CCCC2 | -4.34% |
| Cc1cccc(OCC2=NS(=O)(=O)c3ccccc3N2)c1 | -21.3% |
| CCOC(=O)c1ccc(NC(=O)CSc2nnnn2CCCO)cc1 | 68.7% |
| Cc1cc(C)nc(SCC(=O)Nc2nc(-c3ccccc3)c(-c3ccccc3)o2)n1 | 5.45% |
| COc1ccc(NC(=O)CSc2nnnn2C)cc1 | -5.32% |
| Cn1nnnc1SCC(=O)Nc1ccccc1-c1ccccc1 | 36.5% |
| CCCCOC(=O)c1ccc(NC(=O)CSc2nncn2C)cc1 | 53.2% |
| Cn1nnnc1SCC(=O)Nc1ccc(Oc2ccccc2)cc1 | 57.4% |
| CCOC(=O)c1oc2ccc(S(=O)(=O)Nc3ccc4c(c3)n(C)c(=O)n4C)cc2c1C | -1.98% |
| O=C1CCCC2=C1C(c1ccsc1)CC(=O)N2c1ccccc1F (stereo unspecified) | -5.2% |
| CCN(CC)CCCNC(=O)c1ccccc1C | -9.77% |
| O=C(c1ccccc1)N1CCC2(CC1)OCCO2 | -4.39% |
| CCN=C1SC(C(=O)Nc2cccc(Cl)c2)CC(=O)N1CC (stereo unspecified) | 2.07% |
| O=C(c1cc2nc(-c3ccccc3)cc(-c3ccccc3)n2n1)N1CCCC1 | -3% |
| CN1CCN(C(=O)c2cc3nc(-c4ccccc4)cc(-c4ccccc4)n3n2)CC1 | 4.38% |
| CCCCn1c(=O)c(CCC(=O)OCC(=O)NC(=O)NCCC(C)C)nc2ccccc21 | -5.41% |
| On1nnc2ccc(C(F)(F)F)cc21 | 0.915% |

| SMILES | inhibition |
| --- | --- |
| S=C1NC2=C(CCCC2)C2(CCCCC2)N1 | 3.82% |
| Cc1cccc(C)c1OCc1nc2ccccc2[nH]1 | -5.31% |
| N=c1n(CCN2CCOCC2)c2ccccc2n1CC(=O)c1ccc(Cl)c(Cl)c1 | 17.4% |
| N=c1n(CCN2CCCCC2)c2ccccc2n1CC(O)c1ccc(Cl)c(Cl)c1 (stereo unspecified) | 57.5% |
| N#C/C(=C\c1ccc(OC(=O)c2ccc(Br)s2)cc1)c1nc2ccccc2[nH]1 | 66.1% |
| Cc1ccc2nc(/C(C#N)=C/c3ccc(-c4cccc([N+](=O)[O-])c4)o3)[nH]c2c1 | 1.74% |
| Cc1ccc2nc(/C(C#N)=C\c3cc(O)ccc3[N+](=O)[O-])[nH]c2c1 | -7.37% |
| N#C/C(=C\c1ccc(OC(=O)c2cccs2)cc1)c1nc2ccccc2[nH]1 | 28.1% |
| CN(Cc1nc(Cc2cccc(C(F)(F)F)c2)no1)C1CC(C)(C)NC(C)(C)C1 | 4.06% |
| COc1ccc(C(=O)NCC(=O)OCC(=O)NCCC2=CCCCC2)cc1 | 1.25% |
| CCN(CC)S(=O)(=O)c1ccc(-c2nnc(SCC(N)=O)n2CC)cc1 | -3.31% |
| CSc1ncc(CO)n1Cc1ccccc1 | -4.14% |
| O=C(O)c1ccc(CS(=O)(=O)Cc2ccccc2F)o1 | -18.6% |
| COc1ccc(-c2[nH]ncc2CN2CCCN(c3ccccc3)CC2)c(F)c1 | -1.64% |
| COc1ccc(-c2[nH]ncc2CN2CCN(c3ccc(F)cc3)CC2)cc1 | -12.3% |
| Cn1cnc([N+](=O)[O-])c1Nc1cccc(O)c1 | -3.69% |
| CC(=O)CSc1nc2ccc(Nc3nc(N4CCOCC4)nc(N4CCOCC4)n3)cc2s1 | 4.02% |
| Cc1cccc(Nc2nc(NCc3ccco3)nc(N3CCOCC3)n2)c1 | -1.15% |
| COc1ccc(Nc2nc(NCc3ccco3)nc(N3CCOCC3)n2)cc1 | -1.04% |
| O=C(CSc1nc2ccc(Nc3nc(N4CCCC4)nc(N4CCCC4)n3)cc2s1)NCc1ccco1 | 68.7% |
| O=C(Cn1cc[n+](Cc2ccccc2)c1)c1ccc([N+](=O)[O-])cc1 | 14% |
| O=C(Cn1c[n+](CC(=O)c2ccc([N+](=O)[O-])cc2)cn1)c1ccc([N+](=O)[O-])cc1 | -5.51% and -5.64% |
| Cc1ccc(/C(O)=C/c2nc3cc(C)ccc3oc2=O)cc1 | 16.9% |
| O=c1oc2cc([N+](=O)[O-])ccc2nc1/C=C(\O)c1cccc(Br)c1 | -3.89% |

| SMILES | inhibition |
| --- | --- |
| C/C(O)=C\c1nc2ccccc2oc1=O | 75.9% |
| O=c1oc2cc([N+](=O)[O-])ccc2nc1/C=C(O)/C=C/c1ccccc1 | -2.36% |
| Cc1ccc2oc(=O)c(/C=C(\O)c3cccs3)nc2c1 | -2.1% |
| Cc1ccc2oc(=O)c(/C=C(\O)c3ccccc3)nc2c1 | -10.4% |
| Cc1ccc2oc(=O)c(/C=C(\O)c3sc(C)nc3C)nc2c1 | -8.77% |
| O=c1oc2ccccc2nc1/C=C(O)/C=C/c1ccc(F)cc1 | 63.9% |
| C=CCc1cc(OC)ccc1OCCOCCN1CCc2ccccc2C1 | 6.94% |
| COc1cccc(CNc2ccc(F)c(Cl)c2)c1 | 12.1% |
| OCCC1CN(Cc2cccnc2)CCN1CCc1ccccc1 (stereo unspecified) | -0.305% |
| O=C(C[n+]1cc(-c2ccc(F)cc2)n2c1CCC2)OCc1ccccc1 | -9.6% |
| COc1ccc(-c2c[n+](CC(=O)N3c4ccccc4Sc4ccccc43)c3n2CCC3)cc1 | 78.6% |
| Cc1ccc(-c2c[n+](CC(=O)c3cccs3)c3n2CCC3)cc1 | 18.1% |
| O=C(C[n+]1cc(-c2ccccc2)n2c1CCCCC2)c1ccc(Cl)cc1 | 18.6% |
| O=C(C[n+]1cc(-c2ccc(F)cc2)n2c1CCC2)c1cccs1 | 0.03% |
| O=C(C[n+]1cc(-c2ccccc2)n2c1CCC2)OCc1ccccc1 | -7.15% |
| O=C(C[n+]1cc(-c2ccc(Cl)cc2)n2c1CCCCC2)c1ccccc1 | -4.68% |
| O=C(C[n+]1cc(-c2ccccc2)n2c1CCC2)c1cccs1 | -2.31% |
| O=C1CC(SCCc2nc3ccccc3[nH]2)C(=O)N1c1ccc(F)cc1 (stereo unspecified) | -1% |
| CS(=O)(=O)N(CC(=O)NC1CCCC1)Cc1ccc(Cl)cc1 | -2.78% |
| Cc1nc(Cl)c(C(=O)NC(C)(C)C)c(C)c1Cl | -4.14% |
| COc1ccc(N2C(=O)CCC(C(=O)NCc3ccccn3)C2c2ccc(OC)c(OC)c2)cc1 (stereo unspecified) | -14.1% |
| CC(=O)N1CCN(c2ccc([N+](=O)[O-])cc2C=C2C(=O)NC(=O)NC2=O)CC1 | 7.44% |
| CSc1nc2ccccc2n1CC(=O)Nc1ccccc1 | -4.24% |
| Cc1[nH]c2ccc(C(=O)OCCN(C)C)cc2c1C | -4.75% |
